From PubChem BioAssay (NCI)
About 83,000 compounds went through this panel and 20% of them were active in at least one assay; those are over-represented in the sample as a whole.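 Each cell line was grown in a 96-well plate and treated with one concentration of compound for 48 hours. Values below 10 were considered active.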 Activity calls are given as the source filed them.

How the values were obtained:
Experiment in all cases: NCI-60 one-dose screen, 48 h (100 = growth as untreated, 0 = no growth, -100 = all killed)
Settings in all cases: 10 µM unless noted
[1] = tested on: NCI-H23 lung
[2] = tested on: NCI-H226 lung
[3] = tested on: NCI-H322M lung
[4] = tested on: HOP-62 NSCLC
[5] = tested on: NCI-H460 lung
[6] = tested on: NCI-H522 lung
[7] = tested on: A549/ATCC NSCLC
[8] = tested on: 786-0 renal
[9] = tested on: DU-145 prostate
[10] = tested on: K-562 leukemia
[11] = tested on: MALME-3M melanoma
[12] = tested on: MDA-MB-231 breast
[13] = tested on: RXF 393 renal
[14] = tested on: SF-268 CNS
[15] = tested on: SF-295 CNS
[16] = tested on: SF-539 CNS
[17] = tested on: UACC-257 melanoma
[18] = tested on: COLO 205 colon
[19] = tested on: M14 melanoma

Measured: growth

NC(=O)c1c(NC(=O)c2ccc(F)cc2F)sc2c1CCC(=O)C2
inactive: [1] 18.5% | [2] 88% | [3] 99.8% | [4] 104% | [5] 109% | [6] 10.2% | [7] 106% | [8] 83.4% | [9] 101% | [10] 15.8% | [11] 63.8% | [12] 39.2% | [13] 85.1% | [14] 34.7% | [15] 99.7% | [16] 16.3% | [17] 81.8%

CC1(C)NCCC[C@]2(C)[C@H]3C/C(=N\O)C4[C@@H]5C[C@@](C)(CO)CC[C@]5(C)CC[C@@]4(C)[C@]3(C)CC[C@@H]12 (stereo partly specified)
inactive: [1] 94.2% | [2] 94.3% | [3] 101% | [4] 111% | [5] 100% | [6] 97.4% | [7] 95.3% | [8] 98.4% | [18] 103% | [9] 106% | [10] 80.7% | [12] 93.7% | [13] 91.5% | [14] 87.6% | [15] 100% | [16] 97.8% | [17] 102% | [19] 101%

C#CCC#CCN1CCC[C@H]1C(=O)NCC(=O)OC
inactive: [1] 96.7% | [2] 104% | [3] 101% | [4] 104% | [5] 112% | [6] 100% | [7] 97.6% | [8] 101% | [18] 114% | [9] 105% | [10] 98.1% | [12] 106% | [13] 105% | [14] 108% | [15] 107% | [16] 105% | [17] 93.7% | [19] 107%

O=C(Cn1cc[n+](CC(=O)c2ccc(-c3ccccc3)cc2)c1)Nc1cccc2cccnc12
inactive: [1] 76.8% | [2] 83.7% | [3] 95.7% | [4] 88.4% | [5] 87.8% | [6] 42.3% | [7] 88.1% | [8] 95.8% | [18] 74.2% | [9] 86.4% | [10] 50.5% | [12] 73.1% | [13] 98.3% | [14] 65.5% | [15] 102% | [16] 79.1% | [17] 34.4% | [19] 85%

Nc1nc(N)c2c(n1)NC(c1ccc(C(F)(F)F)cc1)CC(c1ccc(Nc3nc(NCCO)nc(N4CCOCC4)n3)cc1)=N2 (stereo unspecified)
inactive: [1] 72.8% | [2] 70.2% | [3] 95.6% | [4] 47.1% | [5] 48.3% | [6] 52.5% | [7] 74.4% | [8] 62.7% | [18] 71.1% | [9] 79.2% | [10] 17.9% | [12] 80.8% | [13] 67.9% | [14] 63.6% | [15] 73.2% | [16] 75.3% | [17] 80.2% | [19] 71.7%

CC(C)(C)c1ccc(CC(=O)Nc2sc3c(c2C(N)=O)CCC(=O)C3)cc1
active: [1] 7.26% | [5] 6.79% | [6] -49.3% | [18] -34.4% | [12] -20.2% | [13] -12.5% | [16] -36.4% | [17] -10.8% | [19] 7.16%
inactive: [2] 11.4% | [3] 44% | [4] 30.5% | [7] 17.1% | [8] 29.1% | [9] 26.4% | [14] 26% | [15] 10.1%

C#CCOC(=O)[C@@H]1CCCN1CC#C
inactive: [1] 96.7% | [2] 81.2% | [3] 106% | [4] 101% | [5] 87.8% | [6] 96.6% | [7] 80.3% | [8] 87.8% | [18] 88% | [9] 92% | [10] 76.8% | [12] 84.6% | [13] 81.7% | [14] 76.9% | [15] 102% | [16] 90.2% | [17] 97.3% | [19] 98.4%

C#C[C@]1(O)CC[C@H]2[C@@H]3CC=C4c5sc(-c6ccc7c(c6)OCO7)nc5CC[C@]4(C)[C@H]3CC[C@@]21C
inactive: [2] 32.3% | [3] 37.1% | [4] 11.2% | [18] 51.9% | [9] 20.1% | [10] 32.6% | [12] 51.8% | [14] 51.7% | [17] 17.7%
active: [1] 6.36% | [5] -26.2% | [6] 2.16% | [7] 6.31% | [8] -28.9% | [13] -49.3% | [15] -47.7% | [16] -36.6% | [19] 6.34%

CCOc1cccc(-c2nc3sccn3c2-c2ccnc(S(C)(=O)=O)n2)c1
active: [9] 0.125%
inactive: [1] 99.1% | [2] 94% | [3] 93.1% | [4] 100% | [5] 76.8% | [6] 98.9% | [7] 102% | [8] 103% | [10] 55.4% | [11] 98.8% | [12] 101% | [13] 98.3% | [14] 99.7% | [15] 104% | [16] 94.4% | [17] 91.1% | [19] 94.4%

O=C(CN1CCN(c2cc(=O)n(-c3ccccc3)c3ccccc23)CC1)Nc1nc(-c2ccccc2)cs1
inactive: [1] 60.8% | [2] 48.2% | [3] 89.4% | [4] 66.4% | [5] 32.2% | [6] 66.5% | [7] 56.2% | [8] 89.3% | [18] 60.1% | [9] 72.7% | [10] 22.4% | [12] 62.6% | [13] 76.9% | [14] 79.2% | [15] 66.7% | [16] 77.1% | [17] 48.5% | [19] 69.7%

NC(N)=Nc1ccc(Oc2cccc(Nc3cccc(C(F)(F)F)c3)c2)cn1
inactive: [2] 20.1% | [3] 14.7% | [7] 35.8% | [8] 33.7% | [12] 12% | [14] 49.3% | [16] 70.8% | [17] 25.8%
active: [1] -2.6% | [4] 3.3% | [5] -76.8% | [6] -34.6% | [18] -47.3% | [9] -10.7% | [10] -47.3% | [13] 2.79% | [15] -86.1% | [19] 5.01%

O=C(CCn1c[n+](CC(=O)c2ccc(F)cc2)c2ccccc21)Nc1cccc2cccnc12
inactive: [1] 83.4% | [2] 78.1% | [3] 93.9% | [4] 85.7% | [5] 88.3% | [6] 67.5% | [7] 102% | [8] 102% | [18] 55.7% | [9] 96.6% | [10] 58.5% | [12] 57.4% | [13] 92.7% | [14] 78.6% | [15] 99.2% | [16] 89.6% | [17] 47.6% | [19] 79.8%

Cc1ccc(C2=NN(C)C(=O)C3(CCCC3)C2)cc1
inactive: [1] 106% | [2] 105% | [3] 103% | [4] 114% | [5] 112% | [6] 103% | [7] 99.5% | [8] 103% | [18] 115% | [9] 107% | [10] 107% | [12] 104% | [13] 124% | [14] 98.1% | [15] 101% | [16] 103% | [17] 100% | [19] 108%

NC(N)=Nc1ccc(Oc2cccc(Oc3ccc(Cl)c(C(F)(F)F)c3)c2)cn1
inactive: [14] 64.9%
active: [1] -83.5% | [2] -73.4% | [3] -6.46% | [4] -56% | [5] -78.8% | [6] -67.9% | [7] -67.1% | [8] -82% | [18] -68.2% | [9] -91.9% | [10] -54.7% | [12] -82.9% | [13] 7.96% | [15] -93.5% | [16] -79.7% | [17] -56% | [19] -84.3%

COc1cc2nc(Cl)nc(Nc3cccc(C4=Nc5c(N)nc(N)nc5NC(c5ccc(F)cc5)C4)c3)c2cc1OC (stereo unspecified)
active: [15] 2.02%
inactive: [1] 75.9% | [2] 75.8% | [3] 83.8% | [4] 12.2% | [5] 21.7% | [6] 50% | [7] 64.2% | [8] 62.1% | [18] 70.7% | [9] 79.4% | [12] 76.4% | [13] 51.1% | [14] 77.4% | [16] 88.6% | [17] 92.1% | [19] 86.8%

COc1cc(OC)cc(C(=O)Nc2sc3c(c2C(N)=O)CCC(=O)C3)c1
inactive: [1] 19.1% | [2] 86% | [3] 98.6% | [4] 60% | [5] 57.9% | [7] 95.8% | [8] 85% | [18] 47.2% | [9] 99.4% | [12] 52.4% | [13] 85.1% | [14] 30.7% | [15] 65.3% | [16] 16.6% | [17] 53.2% | [19] 22.9%
active: [6] 5.02%

COc1cc2nc(Cl)nc(Nc3cccc(C4=Nc5c(N)nc(N)nc5NC(c5ccc(Br)cc5)C4)c3)c2cc1OC (stereo unspecified)
inactive: [1] 91% | [2] 93% | [3] 98.1% | [4] 43.5% | [5] 28% | [6] 68.2% | [7] 55.9% | [8] 64.7% | [18] 66.3% | [9] 90% | [12] 92.9% | [13] 77.2% | [14] 84.4% | [15] 32% | [16] 93.2% | [17] 105% | [19] 84.1%
